These results are taken from paper PMC13494018.

For the experiment, the target named is CD276, Q5ZPR3.

Unmarked numbers belong to inactive results. How the calls were made is not given here.

CD276, Q5ZPR3, sequence (Q5ZPR3 whole entry): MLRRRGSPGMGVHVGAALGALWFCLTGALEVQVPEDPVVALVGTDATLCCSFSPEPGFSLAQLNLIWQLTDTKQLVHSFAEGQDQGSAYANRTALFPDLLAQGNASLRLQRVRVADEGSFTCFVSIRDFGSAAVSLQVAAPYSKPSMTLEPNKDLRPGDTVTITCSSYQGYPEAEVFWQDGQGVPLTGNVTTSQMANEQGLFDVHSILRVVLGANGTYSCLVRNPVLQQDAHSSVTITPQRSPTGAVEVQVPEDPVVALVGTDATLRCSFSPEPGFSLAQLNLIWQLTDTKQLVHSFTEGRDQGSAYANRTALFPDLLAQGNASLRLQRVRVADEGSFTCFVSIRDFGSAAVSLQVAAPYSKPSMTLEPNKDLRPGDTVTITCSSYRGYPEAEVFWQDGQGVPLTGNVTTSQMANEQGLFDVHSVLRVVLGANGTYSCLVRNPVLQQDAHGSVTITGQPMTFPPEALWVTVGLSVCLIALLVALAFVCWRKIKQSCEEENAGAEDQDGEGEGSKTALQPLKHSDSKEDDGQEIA

B1: design_616_e8336982-fa4d-4d7c-b06f-9007953e1994_2209_dldesign_0_cycle1_af2pred (protein)
chain: NAEAGKYLEEALKLAAEAQKAAAANPAVAPEVIAQASRLVAEAAKAALAGDTKAAKEYLEKMKELRDAAKAALAAA
Consider B1, for which the “binding in a display sort” value is “not found”.

B2: design_617_b3fadc1d-0db4-4da8-8433-818493aa2ab2_636_dldesign_0_cycle1_af2pred (protein)
chain: TATLKEILAKVEKALELLKNASPETLNQALSLLTQAWALANKVDPAVAAAINAAIAALVDGMAKGVEVASKEGSAAAEKAIAAVKAAI
Regarding B2, the “binding in a display sort” value was “not found”.

B3: design_616_e8336982-fa4d-4d7c-b06f-9007953e1994_2287_dldesign_0_cycle1_af2pred (protein)
chain: TPEQLKQAAKQALAAAKALVKNAKQASLEDAKKLAEVAKDLTENAIKAAAKAGPEAEKEAKAKAEEIKKAAEEAIAAKEA
Consider B3, for which the “binding in a display sort” value is “not found”.

B4: design_617_b3fadc1d-0db4-4da8-8433-818493aa2ab2_206_dldesign_0_cycle1_af2pred (protein)
chain: ADALTKKTAEAIYQQVKKRAEELLKKAKEGTPELAKELAKELKKIAEANAKALSSLGPLGEEYAKKVKEYAEKVIKEIEKII
For B4, the “binding in a display sort” value is “not found”.

B5: design_616_e8336982-fa4d-4d7c-b06f-9007953e1994_2162_dldesign_0_cycle1_af2pred (protein)
chain: MLTPEQLQASINAIKAATRKAVEMARAGNEESAEKLLEVARDIAEALLKTDPEAGKEALKIVEEGEEEARKAAEEVRA
Take B5: the “binding in a display sort” value is “binds (active)”.

B6: design_616_e8336982-fa4d-4d7c-b06f-9007953e1994_2198_dldesign_0_cycle1_af2pred (protein)
chain: MEEERRKKAEELLEKATKELKAMQAQAEALAKAGDIGAATQLVVDAARYGAEVTREAEKIDPEVAEKMAEVTNKIIAAALKALTAYAA
B6: the “binding in a display sort” value is “not found”.

B7: design_617_b3fadc1d-0db4-4da8-8433-818493aa2ab2_655_dldesign_0_cycle1_af2pred (protein)
chain: AEEEERLRRQAEGLYELTKAVAEYLAKNPAAAEQAKALKEKAEKAFEEGMKEHPAEAIRRLQAVLNEASRAAIAASA
For B7, the “binding in a display sort” value was “not found”.

B8: design_616_e8336982-fa4d-4d7c-b06f-9007953e1994_2109_dldesign_0_cycle1_af2pred (protein)
chain: AAAAQAAAADAALAAATSMLEKAKEMAATNPESAKKAATVAVDLANYAIALPAATPEQKAQAQKIKEEAEALIASL
Take B8: the “binding in a display sort” value was “not found”.

B9: design_617_b3fadc1d-0db4-4da8-8433-818493aa2ab2_734_dldesign_0_cycle1_af2pred (protein)
chain: MAEEIIREATRVATEAARLAVKYGNEVANKALALAVEAMELAASGENAEEAKKKLEEAKKLLEEAKKIAKEKE
With B9, the “binding in a display sort” value was “not found”.

B10: design_616_e8336982-fa4d-4d7c-b06f-9007953e1994_2151_dldesign_0_cycle1_af2pred (protein)
chain: GAAAAAEETAKKVAKYLVKGDAEEAAKEALKGHTKNQAQHIVLRAANLAAKETGKSQSIYAKAAEAIALIEA
As to B10, the “binding in a display sort” value is “not found”.

B11: design_616_e8336982-fa4d-4d7c-b06f-9007953e1994_2432_dldesign_0_cycle1_af2pred (protein)
chain: NQTKSLAQGAIAMAEAIAEELRRLGDEESAKKVEEMAKEAKKLIEEGKYEEALKVATEGVAYGAERVAALR
B11: the “binding in a display sort” value is “not found”.

B12: design_617_b3fadc1d-0db4-4da8-8433-818493aa2ab2_522_dldesign_0_cycle1_af2pred (protein)
chain: ADPAQASQQALNAAKAAIKSAARAAKAGNLEDAKKLAEVAADLIAQASPEQAAEALKVAKEEAAEVPEIAEYMISKAEAALAQAKARA
As to B12, the “binding in a display sort” value was “not found”.

B13: design_617_b3fadc1d-0db4-4da8-8433-818493aa2ab2_588_dldesign_0_cycle1_af2pred (protein)
chain: AAAEAAKLQAERDALIKKALEAIEEASALAKELGNQEALALVHKSLTLIAKSLGADAETGLKLAKEALKAAEAALALLKKA
Turning to B13, the “binding in a display sort” value is “not found”.

B14: design_617_b3fadc1d-0db4-4da8-8433-818493aa2ab2_49_dldesign_0_cycle1_af2pred (protein)
chain: SKLSEEAKKKAEEYLKKAEEAYKLAKEDPAAGQAKLSEILTKAMEAQTEFYKKDPSNKEALDYLNKTIQTITKYLVEAAKL
With B14, the “binding in a display sort” value was “not found”.

B15: design_617_b3fadc1d-0db4-4da8-8433-818493aa2ab2_117_dldesign_0_cycle1_af2pred (protein)
chain: AEKDEEAKKLVEKAKELAEAGLQTAQATGNVALAQAAANMAKALAKEAIRLAEDEKVKEEAKKEAKQAEKALKQAKA
For the molecule B15, the “binding in a display sort” value is “not found”.

B16: design_617_b3fadc1d-0db4-4da8-8433-818493aa2ab2_145_dldesign_0_cycle1_af2pred (protein)
chain: LQETADKAIEAANKLAELDPEVGDALKTAAETALAQGNEAQARAVKNMAESAYKYFSAKAEAAKAAAEAAA
For the molecule B16, the “binding in a display sort” value is “not found”.

B17: design_617_b3fadc1d-0db4-4da8-8433-818493aa2ab2_224_dldesign_0_cycle1_af2pred (protein)
chain: AEAQALLDQAKAYLAQGTALFQSDPSLSSQALQQFGLAYIYASRAAALATAAGDTATADAAKAVQDQALANMQAIAAS
As for B17, the “binding in a display sort” value was “not found”.

B18: design_617_b3fadc1d-0db4-4da8-8433-818493aa2ab2_797_dldesign_0_cycle1_af2pred (protein)
chain: AEELAEEAKKYIEEARKKVTELYNEAGATELAEEANEKLESAREIVESGREHPELLPAAVAFARSVADAQLRKAESLV
With B18, the “binding in a display sort” value is “not found”.

B19: design_616_e8336982-fa4d-4d7c-b06f-9007953e1994_2365_dldesign_0_cycle1_af2pred (protein)
chain: DVGAATVAAVNATAAAALAAVKEAAKLSPEEAKAATGAALAALADTVGQANKAALAHPEHSAQIVGTGVDALAAVQAAADEAIAKAKA
As to B19, the “binding in a display sort” value was “not found”.
